The panel holds about 83,000 compounds, 20% with a hit somewhere; the sample as a whole holds those more often.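 In brief: 96-well plates, 48 h treatment, single concentration, percent growth endpoint.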 Active and inactive are the calls of the source. Rule for the calls: active = growth percent below 10; inactive = the rest.
Columns and labels:
Test in all cases: NCI-60 one-dose screen, 48 h (100 = growth as untreated, 0 = no growth, -100 = all killed)
Conditions in all cases: 10 µM unless noted
SK-MEL-2 melanoma = test system: SK-MEL-2 melanoma
EKVX NSCLC = test system: EKVX NSCLC
SN12C renal = test system: SN12C renal
UO-31 renal = test system: UO-31 renal
TK-10 renal = test system: TK-10 renal
ACHN renal = test system: ACHN renal
CAKI-1 renal = test system: CAKI-1 renal
A498 renal = test system: A498 renal
CCRF-CEM leukemia = test system: CCRF-CEM leukemia
MOLT-4 leukemia = test system: MOLT-4 leukemia

Measured: growth

Cc1ccc(S(=O)(=O)N2CCC(=O)c3ccccc32)cc1
inactive: SK-MEL-2 melanoma 56.9% | EKVX NSCLC 102% | SN12C renal 81.2% | UO-31 renal 71.1% | TK-10 renal 89.1% | ACHN renal 90.7% | CAKI-1 renal 91.9% | A498 renal 83.2% | CCRF-CEM leukemia 66.3% | MOLT-4 leukemia 64.1%

C=C(C)[C@@H]1CC[C@]2(C(=O)N3CCN(C)CC3)CC[C@]3(C)[C@H](CC[C@@H]4[C@@]5(C)CC[C@H](OC(=O)c6ccccc6C(=O)O)C(C)(C)[C@@H]5CC[C@]43C)[C@@H]12
inactive: SK-MEL-2 melanoma 107% | EKVX NSCLC 98.4% | SN12C renal 93.5% | UO-31 renal 77.7% | TK-10 renal 106% | ACHN renal 100% | CAKI-1 renal 83.9% | A498 renal 74.9% | CCRF-CEM leukemia 97.1% | MOLT-4 leukemia 88.7%

CN1CCN(c2ccc(NC(=O)c3cncnc3Nc3ccc(OCc4cccc(F)c4)c(Cl)c3)cc2)CC1
active: MOLT-4 leukemia 6.75%
inactive: SK-MEL-2 melanoma 120% | EKVX NSCLC 98.6% | SN12C renal 63.9% | UO-31 renal 25% | TK-10 renal 103% | ACHN renal 89.3% | CAKI-1 renal 81.5% | A498 renal 70.8% | CCRF-CEM leukemia 16.2%

O=C(CC(=O)Nc1cccc(C(=O)O)c1)Nc1cccc(C(=O)O)c1
inactive: SK-MEL-2 melanoma 90.7% | EKVX NSCLC 101% | SN12C renal 102% | UO-31 renal 88.5% | TK-10 renal 102% | ACHN renal 91.6% | CAKI-1 renal 86.5% | A498 renal 104% | CCRF-CEM leukemia 94.2% | MOLT-4 leukemia 103%

O=C1/C(=C\c2ccccn2)c2ccccc2N1c1c(Cl)cccc1Cl
inactive: SK-MEL-2 melanoma 48.8% | EKVX NSCLC 27.2% | SN12C renal 18.1% | UO-31 renal 16.8% | TK-10 renal 52% | ACHN renal 19.6% | A498 renal 21.3%
active: CAKI-1 renal -1.37% | CCRF-CEM leukemia 8.81% | MOLT-4 leukemia 3.48%

CCN1C(=O)N(CC)C2C1NN=c1s/c(=C3\C(=O)N(CC(C)C)c4ccccc43)c(=O)n12 (stereo unspecified)
active: A498 renal 9.64%
inactive: SK-MEL-2 melanoma 56% | EKVX NSCLC 53.7% | SN12C renal 27.5% | UO-31 renal 32.1% | TK-10 renal 70.2% | ACHN renal 31% | CAKI-1 renal 31.6% | CCRF-CEM leukemia 11.6% | MOLT-4 leukemia 19.6%

COc1ccc(-c2nc3c(N)c(CO)cnc3s2)cc1
inactive: SK-MEL-2 melanoma 105% | EKVX NSCLC 48.4% | SN12C renal 108% | UO-31 renal 84.6% | TK-10 renal 91.9% | ACHN renal 93.4% | CAKI-1 renal 88.7% | CCRF-CEM leukemia 103% | MOLT-4 leukemia 91.1%
active: A498 renal -19.1%

O=S1(=O)C=C(c2ccccc2)C(c2ccccc2)=C1
inactive: SK-MEL-2 melanoma 52.1% | EKVX NSCLC 90.1% | SN12C renal 12.8% | A498 renal 79.5%
active: UO-31 renal -6.37% | TK-10 renal -37.1% | ACHN renal -47.4% | CAKI-1 renal -15.6% | CCRF-CEM leukemia 2.77% | MOLT-4 leukemia 1.8%

COc1ccc(/C=C/C(=O)c2cc3c(N)c(C(=O)Nc4cccc(Cl)c4C)sc3nc2C)cc1
inactive: SK-MEL-2 melanoma 51.6% | EKVX NSCLC 44.5% | UO-31 renal 22.9% | TK-10 renal 28.7% | ACHN renal 17.7% | CAKI-1 renal 13.2% | CCRF-CEM leukemia 10.9% | MOLT-4 leukemia 19%
active: SN12C renal 4.97% | A498 renal 4.47%

CC(=O)c1sc2sc(C(C)=O)c(C)c2c1C
inactive: SK-MEL-2 melanoma 107% | EKVX NSCLC 42.8% | SN12C renal 98% | UO-31 renal 88.4% | TK-10 renal 74.9% | ACHN renal 98.9% | CAKI-1 renal 86.4% | CCRF-CEM leukemia 63.6% | MOLT-4 leukemia 85.5%
active: A498 renal -82.4%

Cc1cccc(N2CCC(=O)NC2=S)c1
inactive: SK-MEL-2 melanoma 122% | EKVX NSCLC 107% | SN12C renal 98.2% | UO-31 renal 88.2% | TK-10 renal 104% | ACHN renal 107% | CAKI-1 renal 101% | A498 renal 107% | CCRF-CEM leukemia 154% | MOLT-4 leukemia 104%

CCCCCCCCCCCCCCCCCCOc1ccccc1CC(=O)NCC[N+]1(C)CCCCC1
inactive: SK-MEL-2 melanoma 64.5% | EKVX NSCLC 89.1% | SN12C renal 33% | UO-31 renal 76.2% | TK-10 renal 42.1% | ACHN renal 93.6% | CAKI-1 renal 79.3% | A498 renal 66%
active: MOLT-4 leukemia 9.62%

COc1ccc(/C(C)=C(/c2ccc(OCCCN(C)C)cc2)c2ccc(OC(=O)c3ccccc3)cc2)cc1
inactive: SK-MEL-2 melanoma 90.9% | EKVX NSCLC 74.5% | SN12C renal 79.1% | UO-31 renal 45.1% | TK-10 renal 87.8% | ACHN renal 111% | CAKI-1 renal 89.7% | A498 renal 91.5% | MOLT-4 leukemia 54.2%

CCCCCCCCCCCCCOC(=O)c1c(C)[nH]c(/C=C2\N=C(c3ccc[nH]3)C=C2OC)c1C
active: SK-MEL-2 melanoma -42.1% | UO-31 renal -54.4% | ACHN renal 8.11% | CAKI-1 renal -7.49%
inactive: EKVX NSCLC 52.3% | SN12C renal 40.7% | TK-10 renal 34.4% | A498 renal 10.3% | MOLT-4 leukemia 22.8%

Cc1ccc(C2CC(c3nc(-c4ccc(Cl)cc4)oc3C)=NN2C(=O)c2ccncc2)cc1 (stereo unspecified)
inactive: SK-MEL-2 melanoma 92.9% | EKVX NSCLC 91.3% | SN12C renal 86.8% | UO-31 renal 58.2% | TK-10 renal 106% | ACHN renal 87.3% | CAKI-1 renal 69.2% | A498 renal 82.6% | MOLT-4 leukemia 64.7%

COc1ccc(/C=C(/C(=O)n2cnnn2)c2cc(OC)c(OC)c(OC)c2)cc1
active: A498 renal 1.86%
inactive: SK-MEL-2 melanoma 57.6% | EKVX NSCLC 46.5% | SN12C renal 42.6% | UO-31 renal 42.4% | TK-10 renal 44.9% | ACHN renal 48% | CAKI-1 renal 36.1% | MOLT-4 leukemia 40.5%

COc1ccc(C[n+]2c3ccccc3n3c4ccc(N)cc4ccc32)c(OC)c1OC
active: SN12C renal 6.42%
inactive: SK-MEL-2 melanoma 44% | EKVX NSCLC 49.3% | UO-31 renal 88.7% | TK-10 renal 78.2% | ACHN renal 101% | CAKI-1 renal 96.6% | A498 renal 81.3% | MOLT-4 leukemia 67.9%

Fc1ccc2[nH]cc(-c3nc(-c4c[nH]c5ccncc45)cs3)c2c1
active: SK-MEL-2 melanoma -49.9% | EKVX NSCLC -45.7% | SN12C renal -49.8% | UO-31 renal -69.9% | TK-10 renal -37.4% | ACHN renal -78.2% | CAKI-1 renal -17.4% | MOLT-4 leukemia -32.6%
inactive: A498 renal 62.1%

Nc1nc(N)c2c(n1)NC(c1cccc(Nc3ccnc4cc(C(F)(F)F)ccc34)c1)CC(c1ccc(Br)cc1)=N2 (stereo unspecified)
active: MOLT-4 leukemia 9.24%
inactive: SK-MEL-2 melanoma 52.4% | EKVX NSCLC 51.5% | SN12C renal 63% | UO-31 renal 62.2% | TK-10 renal 96.8% | ACHN renal 82% | CAKI-1 renal 48.6% | A498 renal 77.1%

C#CC#CC#CC#CC#CC#CC#CC#CC[C@@H]1OC[C@@H](COC(=O)O[C@@H](C(=O)O[C@H]2C[C@@]3(O)[C@@H](OC(=O)c4ccccc4)[C@@H]4[C@]5(OC(C)=O)CO[C@@H]5C[C@H](O)[C@@]4(C)C(=O)[C@H](OC(C)=O)C(=C2C)C3(C)C)[C@@H](NC(=O)c2ccccc2)c2ccccc2)O1
inactive: SK-MEL-2 melanoma 105% | EKVX NSCLC 35.2% | SN12C renal 21.4% | UO-31 renal 35.2% | TK-10 renal 123% | ACHN renal 26.5% | CAKI-1 renal 81.3% | A498 renal 52.9%
active: MOLT-4 leukemia 9.3%

CCCCCCCC/C=C\CCCCCCCCOc1ccc(CC(=O)NCC[N+]2(C)CCOCC2)cc1
inactive: SK-MEL-2 melanoma 112% | EKVX NSCLC 91.2% | SN12C renal 64.1% | UO-31 renal 93.5% | TK-10 renal 44.7% | ACHN renal 82.9% | CAKI-1 renal 53.5% | A498 renal 91.8% | CCRF-CEM leukemia 53% | MOLT-4 leukemia 79.9%

COc1cccc(CCNc2ncnc3c2ncn3Cc2nnc3c4ccccc4c(Cl)nn23)c1
inactive: SK-MEL-2 melanoma 20.2% | EKVX NSCLC 73.9% | SN12C renal 46.9% | UO-31 renal 25.2% | TK-10 renal 67.4% | ACHN renal 24.9% | CAKI-1 renal 18.3% | A498 renal 83.4% | MOLT-4 leukemia 20.8%

CC1(C)CC2=C3C=C[C@@H]4[C@@]5(C)CCC(=O)C(C)(C)[C@@H]5CC[C@@]4(C)[C@]3(C)CC[C@@]2(C(=O)O)C[C@H]1O
active: SK-MEL-2 melanoma 9.89% | ACHN renal 8.49%
inactive: EKVX NSCLC 34.9% | SN12C renal 21.8% | UO-31 renal 17.1% | TK-10 renal 16.9% | CAKI-1 renal 22.9% | A498 renal 34.9% | MOLT-4 leukemia 19.5%

CCN(CC)CCCOc1ccc2ncnc(Nc3ccc(Oc4cccc(C(F)(F)F)c4)c(Cl)c3)c2c1
inactive: EKVX NSCLC 23.4% | SN12C renal 47.1% | TK-10 renal 25.7% | A498 renal 21.3%
active: SK-MEL-2 melanoma -14.7% | UO-31 renal 0.274% | ACHN renal -13.4% | CAKI-1 renal -24.4% | MOLT-4 leukemia 0.414%

COc1cc(-c2nc3cc(Cl)c(Cl)cc3[nH]2)ccc1OCC(=O)N=Nc1c(O)[nH]c2ccc(Cl)cc12
active: SK-MEL-2 melanoma -27.3% | SN12C renal 0.477% | CCRF-CEM leukemia -31.3% | MOLT-4 leukemia -27.8%
inactive: EKVX NSCLC 45.7% | UO-31 renal 89% | TK-10 renal 36.5% | ACHN renal 29.2% | CAKI-1 renal 15.2% | A498 renal 20.1%

Cc1nn(-c2cc(NC3CCC(O)CC3)c3c(=O)[nH]c(CCC(F)(F)F)cc3c2)c2c1C(=O)CC(C)(C)C2 (stereo unspecified)
inactive: SK-MEL-2 melanoma 60.3% | EKVX NSCLC 54% | SN12C renal 46.2% | UO-31 renal 39% | TK-10 renal 61.7% | ACHN renal 31.5% | CAKI-1 renal 47.4% | A498 renal 12.4% | MOLT-4 leukemia 40.8%

COc1ccc(C(=O)Cn2c(C(=O)c3ccc(OC)cc3)nc3ccccc32)cc1
inactive: SK-MEL-2 melanoma 88.4% | EKVX NSCLC 73.3% | SN12C renal 41% | UO-31 renal 35.4% | TK-10 renal 51.5% | ACHN renal 43.8% | CAKI-1 renal 25.4% | A498 renal 34.2% | MOLT-4 leukemia 15.6%

Reference: PubChem BioAssay (NCI)
